A short description of test [1]: Viability qHTS for spleen associated tyrosine kinase inhibitor (SYKi) naive MV4-11 cells (AID 1963823). Also: nearly all actives have a fitted effect of over 40% in size. In outline:
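Luminescence from CellTiter-Glo, developed 10 min at room temperature, gave viability of MV4-11 cells never exposed to SYK inhibitor. Cells (500/well) had been incubated with compounds for 72 hr under standard culture conditions.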
(qHTS replaces the single test concentration by a dilution series.)

Test [2] in a line: Viability qHTS for spleen associated tyrosine kinase inhibitor (SYKi) drug resistant MV4-11 cells (AID 1963824). Also: nearly all actives have a fitted effect of over 35% in size. The procedure, abridged: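 CellTiter-Glo luminescence, read 10 min after reagent addition, reports viability after a 72 hr compound exposure. Cells are an MV4-11 line made resistant to SYK inhibition, seeded at 500 per well onto compound-containing plates.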
The nature of test [3]: Cellular viability qHTS for adrenocortical cancer (ACC) cell line SW-13 (AID 1963989). Also: nearly all actives have a fitted effect of over 65% in size.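 As to activity (max response): cells grown in serum-free medium with ITS supplement; % is scaled to controls: 0 for no effect and ±100 for the full control effect.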 To be noted: SW-13 ACC cells viability, CellTiter-Glo, 48 h; activity (max response): stronger effect = lower value. In outline: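 Viability was read as CellTiter-Glo luminescence after 48 h compound treatment (up to 46 uM final) of SW-13 cells grown serum-free; titration curves were fit with a four-parameter logistic model to give IC50 and efficacy.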

Test [4] is described as follows: Cellular viability qHTS for adrenocortical cancer (ACC) cell line NCI-H295R (AID 1963990). Also: nearly all actives have a fitted effect of over 60% in size. The procedure, abridged:
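CellTiter-Glo ATP luminescence, read 48 h after compound addition, measured viability of NCI-H295R adrenocortical cells grown serum-free with ITS. Final concentrations spanned up to 46 uM. Data normalized to DMSO and doxorubicin, fitted for IC50 and maximal response.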

Where “and” joins values, the source holds several entries; their conditions need not be identical. Identical values can stand only once. Results filed as inconclusive are left out. Values without a mark were called inactive. Calls of active or inactive are those of the source. Calls follow the shape of the dose curve; as a rule, active = well fitted curve in the direction sought with a large enough effect; inconclusive = small, poorly fitted or top-dose-only effect, or another doubt; inactive = no such curve, though single readings can be large; an effect the other way counts as inactive or inconclusive.
Potency is read from the fitted curve at half-maximal effect.

On to `CC(C)(O)CC[C@@H](O)[C@](C)(O)[C@H]1CC[C@@]2(O)C3=CC(=O)[C@@H]4C[C@@H](O)[C@@H](O)C[C@]4(C)[C@H]3CC[C@]12C`, for which the Potency entry in test [1], in test [2] and in test [4] was “inactive” in each case. Moreover, the activity (max response) in test [3] is 9.11%.
As for `Nc1cc(-c2ccncc2)c[nH]c1=O`, the Potency result in test [1], in test [2] and in test [4] was “inactive” throughout. For the same molecule, the activity (max response) in test [3] is 2.68%.
Consider `CCCCCCCCCCCCCCCC[n+]1ccccc1`, for which the Potency in test [1] is 668 nM (active); in test [2], 668 nM (active); in test [3], 3660 nM (active); in test [4] it was 5800 nM (active).
Take `O=C(OCC1(COC(=O)c2cccnc2)CCCC(COC(=O)c2cccnc2)(COC(=O)c2cccnc2)C1O)c1cccnc1`: the Potency entry in test [1], in test [2] and in test [4] was “inactive” throughout. Also, the activity (max response) in test [3] was 7.27%.
Regarding `COc1cccc2c1C(=O)c1c(O)c3c(c(O)c1C2=O)C[C@@](O)(/C(CO)=N/NC(=O)CCCCCN1C(=O)C=CC1=O)C[C@@H]3O[C@H]1C[C@H](N)[C@H](O)[C@H](C)O1`, the Potency in test [1] is 132 nM (active); in test [2], 186 nM (active); in test [3], 3550 nM (active); in test [4], 14100 nM (active).
`CC(C(=O)O)c1ccc(C(=O)c2ccccc2)s1` (stereo unspecified): the Potency entry in test [1], in test [2] and in test [4] was “inactive” in each case. Further, the activity (max response) in test [3] was -5.09%.
On to `C[C@@H](O[C@H]1OCCN(Cc2n[nH]c(=O)[nH]2)[C@@H]1c1ccc(F)cc1)c1cc(C(F)(F)F)cc(C(F)(F)F)c1`, for which the Potency in test [1] was 16600 nM (active); in test [2], 16600 nM (active); in test [3] it was 22400 nM (active); in test [4], 25100 nM (active).
For the molecule `COc1cccc(OCCCN)c1-c1cc(Nc2cnc(C#N)cn2)n[nH]1`, the Potency in test [1] was 14.6 nM (active) and 5.9 nM (active); in test [2] it was 11.6 nM (active). For the same molecule, the activity (max response) in test [3] is -3.44%. Further, the Potency result in test [4] was “inactive”.
As for `Cn1cc(/C=C/C(=O)c2cccc(F)c2)cc1/C=C/C(=O)NO`, the Potency is 3720 nM (active) in test [1] and 4170 nM (active) in test [2]. In addition, the activity (max response) in test [3] was 9.4%. For the same molecule, the Potency entry in test [4] was “inactive”.
For `C[C@]12CCC(=O)C=C1CC[C@@H]1[C@@H]2C(=O)C[C@@]2(C)[C@H]1CC[C@]2(O)C(=O)CO` the same measures were “inactive”, “inactive”, 7.27% and “inactive”.
For `CN=C(NC#N)NCCSCc1csc(N=C(N)N)n1` the same measures were “inactive”, “inactive”, 7.67% and “inactive”.
For `COCc1c(-c2ccc(NC(=O)Nc3cc(C(F)(F)F)ccc3F)c(F)c2)c2c(N)ncnn2c1CN1CCOCC1` the same measures were 10.5 nM (active), 16.4 nM (active), -5.64% and “inactive”.
For `CN(Cc1ccc(/C=C/C(=O)NO)cc1)CC12CC3CC(CC(C3)C1)C2`, the Potency in test [1] was 296 nM (active); in test [2] it was 235 nM (active); in test [3], 2240 nM (active); in test [4] it was 447 nM (active).
As to `CC(C)COC(=O)c1ccc(N)cc1`, the Potency result in test [1], in test [2] and in test [4] was “inactive” in each case. Also, the activity (max response) in test [3] was 4.68%.
For `C=C1/C(=C\C=C2/CCC[C@]3(C)[C@@H]([C@H](C)CCCC(C)(C)O)CC[C@@H]23)C[C@@H](O)C[C@@H]1O`, the Potency in test [1] is 18.6 nM (active); in test [2] it was 1480 nM (active); in test [3] it was 28200 nM (active); in test [4] it was 25100 nM (active).
On to `COc1cc(N2CCC(N)CC2)ccc1Nc1ncc(Cl)c(-c2c[nH]c3ccccc23)n1`, for which the Potency in test [1] is 16.6 nM (active); in test [2] it was 18.4 nM (active) and 37.2 nM (active); in test [3], 3160 nM (active); in test [4] it was 447 nM (active).
Consider `COc1ccc(Cl)cc1C(=O)NCCc1ccc(S(=O)(=O)NC(=O)NC2CCCCC2)cc1`, for which the Potency result in test [1], in test [2] and in test [4] was “inactive” throughout. Further, the activity (max response) in test [3] is -4.38%.
For the molecule `C=CC(=O)N1CC[C@@H](Oc2nc(Nc3ccc(N4CCC(N5CCN(C)CC5)CC4)cc3)c(C(N)=O)nc2CC)C1`, the Potency in test [1] was 32.3 nM (active); in test [2] it was 91 nM (active); in test [3], 1430 nM (active); in test [4], 7150 nM (active).
As for `CCCCc1nc2cc(/C=C/C(=O)NO)ccc2n1CCN(CC)CC`, the Potency in test [1] is 411 nM (active) and 525 nM (active); in test [2], 291 nM (active) and 468 nM (active); in test [3], 2000 nM (active); in test [4] it was 708 nM (active).
As to `CC(Cc1ccccc1)(NC(=O)CN)c1ccccc1` (stereo unspecified), the Potency entry in test [1], in test [2] and in test [4] was “inactive” throughout. Besides, the activity (max response) in test [3] was 8.44%.
`C=CC(=O)N1CCC[C@@H](n2nc(-c3ccc(Oc4ccccc4)cc3)c3c(N)ncnc32)C1`: the Potency in test [1] was 1.64 µM (active) and 662 nM (active); in test [2] it was 1.3 µM (active) and 1.18 µM (active). Besides, in test [3], the activity (max response) is 5.79%. In test [4], the Potency entry is “inactive”.
`CCCCC(=O)OCC(=O)[C@]1(O)Cc2c(O)c3c(c(O)c2[C@@H](O[C@H]2C[C@H](NC(=O)C(F)(F)F)[C@H](O)[C@H](C)O2)C1)C(=O)c1c(OC)cccc1C3=O`: the Potency is 148 nM (active) in test [1], 209 nM (active) in test [2], 2820 nM (active) in test [3] and 3550 nM (active) in test [4].
For `CC[C@@](C)(Nc1ccnc(-c2c[nH]c3ncccc23)n1)C(=O)NCC(F)(F)F`, the Potency in test [1] was 14600 nM (active); in test [2], 16400 nM (active). Moreover, the activity (max response) in test [3] is 0.931%. Besides, in test [4], the Potency result was “inactive”.
For `O=C(NCCCNc1nc(Nc2cccc(CN3CCOCC3)c2)ncc1C1CC1)C1CCC1`, the Potency in test [1] is 132 nM (active); in test [2], 291 nM (active). Further, the activity (max response) in test [3] was 10.1%. The Potency entry in test [4] is “inactive”.

For the origin of these results see PubChem BioAssay (NCATS).
